# This is a sample that favours compounds with a hit; in the whole collection about 21% have one here.
# ELG1 repair inh = qHTS screen for small molecules that inhibit ELG1-dependent DNA repair in human embryonic kidney (HEK293T) cells expressing luciferase-tagged ELG1; 330,000 tested, 2.3% active; AID 504467, 2011; HEK293T ELG1-luciferase reporter, luminescence, 16 h; DNA damage induced by 5-fluorouridine; Potency, µM (top dose mostly 46.1 µM), for the others: at the top dose activity change, negative = inhibition, hits mostly inhibitors; also: potency is read from the fitted curve at half-maximal effect; nearly all actives have a fitted effect of over 55% in size
#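 Quantitative HTS, concentration-response format. 2,000 cells/well co-treated with 5-fluorouridine and compound, 16 hr in 5% CO2 at 37 °C; ONE-Glo luminescence read after 30 min.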
# IL1B secr inh = qHTS for Inhibitors of Inflammasome Signaling: IL-1-beta AlphaLISA Primary Screen; THP-1 LPS/ATP IL-1B secretion, AlphaLISA, 16 h; active compounds read low; activity change, % at 57.5 µM; 360,000 tested, 4.7% active; AID 743279, 2014; in the data active = activity change below about -50%; inconclusive = mostly about -30% to -49%
#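 Secreted IL-1B measured by AlphaLISA bead assay after 16 h compound exposure of THP-1 cells; compounds (final up to 57.5 uM) added 1 h before LPS (250 ng/mL) and ATP (1.25 mM) stimulation; lower signal means less secretion.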
# Gal4-VP16 FLuc = VP16 counterscreen qHTS for inhibitors of ROR gamma transcriptional activity | AID 2546, 2010 | Potency, µM (titrated, usually from 53.6 µM), for inactives: at the top dose activity, negative = inhibition, usual class: inhibitors | 310,000 tested, 3.5% active | Drosophila S2 Gal4-VP16 UAS-luciferase, luminescence, 20 h;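 also: Gal4-VP16 expression switched on by copper sulfate through the metallothionein promoter; potency is read from the fitted curve at half-maximal effect; nearly all actives have a fitted effect of over 50% in size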
# RORg inh = qHTS for inhibitors of ROR gamma transcriptional activity | Nuclear receptor ROR-gamma (Mus musculus), P51450 | Drosophila S2 Gal4-RORgamma UAS-luciferase reporter, 20 h | Potency, µM (doses to about 53.6 µM), inactives show top-dose activity change, negative = inhibition, usual class: inhibitors | 310,000 tested, 5.4% active; also: potency is read from the fitted curve at half-maximal effect; nearly all actives have a fitted effect of over 60% in size
# Target sequence (P51450 whole entry, looked up, the tested form may be a part): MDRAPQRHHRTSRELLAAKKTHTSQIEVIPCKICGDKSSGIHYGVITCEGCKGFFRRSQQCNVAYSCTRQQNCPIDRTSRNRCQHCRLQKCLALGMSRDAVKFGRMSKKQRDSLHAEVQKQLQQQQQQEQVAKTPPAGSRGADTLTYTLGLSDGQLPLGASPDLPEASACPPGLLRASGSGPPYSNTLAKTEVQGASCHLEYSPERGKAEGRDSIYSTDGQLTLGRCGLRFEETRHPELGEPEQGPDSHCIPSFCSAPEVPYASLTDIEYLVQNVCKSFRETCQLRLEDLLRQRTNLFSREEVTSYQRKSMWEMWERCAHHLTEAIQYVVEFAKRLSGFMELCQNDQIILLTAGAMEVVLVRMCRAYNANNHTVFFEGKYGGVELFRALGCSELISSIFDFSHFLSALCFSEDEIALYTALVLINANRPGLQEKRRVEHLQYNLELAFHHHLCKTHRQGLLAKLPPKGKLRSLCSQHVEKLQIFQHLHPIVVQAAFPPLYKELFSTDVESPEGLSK
#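 Stably transfected Drosophila Schneider cells are the test system, with ROR gamma fused to Gal4 and luciferase under UAS control; luminescence is read after 20 hr of 700 uM copper sulfate induction at ambient temperature.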
# TDP1 cell CPT = qHTS for Inhibitors of human tyrosyl-DNA phosphodiesterase 1 (TDP1): qHTS in cells in presence of CPT | chicken DT40 Tdp1-/-;hTDP1 cells + 20 nM CPT, ATP luminescence, 48 h | Potency, µM (highest dose often 46.2 µM), inactives show at the top dose activity change, negative = growth inhibition, hits mostly inhibitors | 420,000 tested, 12% active | AID 686979, 2013; also: potency is read from the fitted curve at half-maximal effect; nearly all actives have a fitted effect of over 55% in size
#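 Chicken DT40 Tdp1-/- cells complemented with human TDP1, 400 cells/well, exposed to compounds plus 20 nM camptothecin for at least 48 h at 37 C; viability read as ATP content by CellTiter-Glo luminescence.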
# DT40 TDP1 no CPT = qHTS for Inhibitors of human tyrosyl-DNA phosphodiesterase 1 (TDP1): qHTS in cells in absence of CPT. Potency, µM (top dose mostly 46.2 µM), for inactives: at the top dose activity change, negative = growth inhibition, most hits filed as inhibitors. DT40 Tdp1-/- hTDP1 cells, no CPT, ATP luminescence, 48 h. 420,000 tested, 15% active; also: potency is read from the fitted curve at half-maximal effect; nearly all actives have a fitted effect of over 55% in size
#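 Growth of hTDP1-complemented DT40 Tdp1-knockout cells is measured by ATP luminescence after at least 48 hr compound exposure at 37 °C, with DMSO substituting for the 20 nM CPT used in the parallel screen.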
# * = called active by the depositor; u = inconclusive; x = no result given; [ ] = dose if it differs, or a comment. Unless noted, calls follow the shape of the dose curve; as a rule, active = well fitted curve in the direction sought with a large enough effect; inconclusive = small, poorly fitted or top-dose-only effect, or another doubt; inactive = no such curve, though single readings can be large; an effect the other way counts as inactive or inconclusive. % is scaled to controls: 0 for no effect and ±100 for the full control effect.
SMILES,ELG1 repair inh,IL1B secr inh,Gal4-VP16 FLuc,RORg inh,TDP1 cell CPT,DT40 TDP1 no CPT
CCOC(=O)C1CCCN(C(=O)c2ccc(CS(=O)(=O)c3ccc(C)cc3)o2)C1 (stereo not drawn),-4.6%,-9.3,1.5%,0.7%,-7.8%,-16.7%
CCOC(=O)C1=CN(Cc2cccc(F)c2)S(=O)(=O)NC1CCc1ccccc1 (stereo not drawn),u,u,x,x,u,25.9µM*
CN1CCN(c2nc(Nc3cccc(C(F)(F)F)c3)nc(N3CCOCC3)n2)CC1,u,-59.1*,-4.9%,-33.4%,u,u
COc1ccc(-c2cn3cccnc3n2)cc1NC(=O)c1c(F)cccc1F,x,x,x,x,u,25.9µM*
O=C(Nc1nnc(CSCc2ccc(Cl)cc2)s1)c1cccc([N+](=O)[O-])c1,-16.0%,7.1,10µM*,11.2µM*,-2.5%,u
CCN(CC)CCCNC(=O)c1ccc(OCC(=O)Nc2ccccc2C(F)(F)F)c(OC)c1,0.0%,-62.0*,9.6%,5.2%,u,u
COCCCNC(=O)CCn1c(=O)c2ccccc2n(CC(=O)Nc2cc(Cl)ccc2OC)c1=O,x,x,x,x,-10.0%,-27.1%
COc1ccc(C(=S)N2CCN(c3cccc(Cl)c3)CC2)c(OC)c1,u,50.0,-12.0%,-34.1%,2.59µM*,4.11µM*
Cc1ccc(S(=O)(=O)N2CCN(CC(O)COc3ccccc3)CC2)cc1 (stereo not drawn),-21.1%,15.8,-2.0%,11.4%,3.7%,-16.0%
COc1cccc(-c2ccc3ncnc(NCCN4CCOCC4)c3c2)c1,x,x,1.6%,u,u,u
Cc1oc2ncn(CC(C)C)c(=O)c2c1C(=O)NCCCN1CCCCC1,x,x,x,x,-1.3%,-1.1%
CCOc1ccc(NC(=O)C2CSC(c3ccncc3)=N2)cc1 (stereo not drawn),12.0%,-11.4,-3.8%,-7.1%,23.1µM*,u
CC1=C(C(=O)Nc2cc(C)ccc2C)C(c2cccs2)NC(=S)N1 (stereo not drawn),-7.5%,7.0,-7.7%,-23.5%,u,-21.5%
Cn1c2c(c(=O)n(C)c1=O)C(c1ccc(F)cc1)C(C#N)=C(N)O2 (stereo not drawn),-1.2%,-69.4*,-0.3%,23.3%,13.2%,3.2%
CCOc1cc(C(=O)Nc2cccc(-c3nc4ccccc4o3)c2)cc(OCC)c1OCC,x,x,x,x,-0.1%,u
CC(=O)Nc1ccc(C(=O)n2nc(C)cc2C)cc1,15.0%,4.9,-3.2%,5.1%,-18.4%,-13.9%
CO[C@@H]1/C=C\CC(=O)N[C@@H](C)C(=O)OC[C@H](NS(=O)(=O)c2ccc(C)cc2)[C@H](C)/C=C\CC(=O)OC[C@H]1C,x,x,2.7%[10 µM],-14.8%[10 µM],x,x
Cc1ccc(C(=O)N/N=C/C=C/c2ccccc2)cc1,-9.1%,-21.3,7.94µM*,3.16µM*,-4.7%,-9.0%
O=C(Cc1ccc(Cl)cc1)NC(=S)Nc1ccccc1N1CCOCC1,u,16.8,5.01µM*,5.01µM*,-29.6%,u
COc1ccccc1CC(=O)Nc1cc2oc3ccccc3c2cc1OC,-1.3%,-22.2,-19.8%,-2.6%,25.9µM*,16.4µM*
O=C1CN(C(=O)CSc2nnc(C3CC3)n2-c2ccccc2)c2ccccc2N1,6.4%,-6.4,-1.0%,20.6%,-10.8%,-11.8%
COc1cccc(N2CCN(c3nc(-c4ccccc4C)cc(=O)[nH]3)CC2)c1,u,-73.4*,-4.7%,38.1%,-48.8%,u
CN1C(=O)C(O)(CC(=O)c2cccc(-n3cccc3)c2)c2ccccc21 (stereo not drawn),-0.6%,-10.9,-1.4%,u,20.6µM*,u
CCC(C)NC(=O)CCc1c(C)nc2c(c(C)nn2-c2ccc(C)cc2)c1C (stereo not drawn),x,x,x,x,14.6µM*,7.31µM*
Cc1cc2c(cc1C)-n1nnnc1C(N1CCCC1)C(=O)N2 (stereo not drawn),x,3.4,x,x,-15.9%,-28.7%
SMILES,ELG1 repair inh,IL1B secr inh,Gal4-VP16 FLuc,RORg inh,TDP1 cell CPT,DT40 TDP1 no CPT
CCOc1ncccc1C(=O)NCCCSc1ccccc1,-6.3%,-8.3,-3.8%,-8.7%,-23.4%,u
Cc1ccc(CN2CCN(C(=O)c3ccco3)CC2)cc1,0.2%,7.2,-7.4%,-29.5%,-10.0%,-26.2%
CN1CCN(C(=O)c2cccc(-c3ccc4nccn4c3)c2)CC1,x,25.5,x,x,-24.5%,u
O=c1cnn(Cc2ccc(F)cc2)c2ccccc12,4.1%,29.7,-6.8%,-9.1%,u,u
Cc1csc[n+]1CC(=O)c1ccccc1,x,x,x,x,-17.0%,-12.5%
CC(C)(C)OC(=O)N1CCCC(C(=O)Nc2cccc(C(=O)NCCCCc3ccccc3)c2)C1 (stereo not drawn),x,-3.3,x,x,u,u
CN(Cc1ccccc1)C(=O)c1ccc(NC(=O)Cc2cccc(NC(=O)C3CCCN(C(=O)C4CCCCC4)C3)c2)cc1 (stereo not drawn),14.6µM*,19.1,x,x,u,u
O=C(Cc1ccccc1)N(Cc1cccnc1)c1nc2ccc(F)cc2s1,x,x,x,x,u,-6.6%
COc1ccc(-c2noc(CCC(=O)NC3CCCCCC3)n2)cc1OC,x,-19.0,x,x,u,u
O=C(NNS(=O)(=O)c1cccc(Cl)c1)c1cc(-c2ccc(F)cc2)nc2ccccc12,0.3%,-12.1,-3.6%,4.6%,6.1%,-7.7%
Cc1ncc(CO)c(/C=N/NC(=S)Nc2ccc(F)cc2)c1O,u,50.0,u,u,16.4µM*,10.3µM*

# From PubChem BioAssay
